Assay results taken from PubChem BioAssay (Tox21).
Inconclusive results are not listed. Activity calls are given as the source filed them. Unless noted, calls come from the whole dose curve; as a rule, active = well fitted curve in the direction sought with a large enough effect in the repeat runs; inconclusive = weak or mixed curves; inactive = no such curve, though single readings can be large; an effect the other way counts as inactive or inconclusive.

Legend:
[1] = target: Thyrotropin receptor (Homo sapiens) (UniProt P16473); assay: qHTS assay to identify small molecule agonists of the thyroid stimulating hormone receptor (TSHR) signaling pathway (AID 1224843; calls by dose curve; note: nearly all actives have a fitted effect of over 45% in size)
In short: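 Screening of the Tox21 10K collection used HEK293 cells engineered with TSHR at 800 cells per well. After a 30-min room-temperature compound exposure, HTRF cAMP reagents were added and fluorescence recorded 1 h later.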

[2] = qHTS assay to identify small molecule agonists of the hypoxia (HIF-1) signaling pathway - cell viability counter screen (AID 1224844; calls by dose curve; note: nearly all actives have a fitted effect of over 50% in size)
In short: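 Cells (HRE-bla ME-180, 2,000 per well) sat 5 hrs at 37C, got compound for 17 hrs, were read for CCF4-AM FRET, and were finally lysed with CellTiter-Glo for a 30 min room-temperature luminescence read.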

[3] = qHTS assay to identify small molecule agonists of H2AX (AID 1224845; active = well fitted activation curve with a large enough effect in the signal ratio in the repeat runs, not every such curve was filed as active; the % refers to the signal ratio)
In short: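 Phospho-H2AX Ser139 measured by HTRF (ex 320 nm; em 665 and 620 nm) after 24 hr antibody incubation. Compounds, 15 concentrations, 0.76% DMSO, were applied to CHO-K1 cells for 3hr at 37C before lysis.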

[4] = qHTS assay to identify small molecule agonists of the hypoxia (HIF-1) signaling pathway (AID 1224846; active = well fitted activation curve with a large enough effect in the signal ratio in the repeat runs, not every such curve was filed as active; the % refers to the signal ratio)
In short: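 A low-serum medium (0.5% dialyzed FBS) holding 2,000 HRE-bla ME-180 cells per well is preincubated for 5 hrs, dosed with compounds by pintool, and kept a further 17 hrs at 37C, 5% CO2 before CCF4-AM FRET detection of beta-lactamase.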

[5] = qHTS assay to identify small molecule agonists of H2AX - cell viability counter screen (AID 1224847; calls by dose curve; note: top concentration of the series differs between compounds; nearly all actives have a fitted effect of over 30% in size)
In short: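 Quantitative HTS viability measurement: CHO-K1 wild-type cells in serum (10% FBS) medium, short 3 hr drug exposure at 37C with 0.76% DMSO, CellTiter-Glo luminescent detection.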

[6] = qHTS assay to identify small molecule antagonists of the estrogen related receptor (ERR) signaling pathway from Tox21 library (AID 1224848); note: nearly all actives have a fitted effect of over 50% in size; note: potency is the fitted concentration of half-maximal effect
In short: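 Antagonist-mode screen of the Tox21 10K library in an NTP-provided ERR reporter cell line; 18 h compound exposure at 37 C, luminescence measured with ONE-Glo.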

[7] = qHTS assay to identify small molecule agonists of the estrogen related receptor (ERR) signaling pathway from Tox21 library (AID 1224849; calls by dose curve; note: nearly all actives have a fitted effect of over 15% in size); conditions: ERR reporter cell line, ONE-Glo luciferase, 18 h; at 92.4 µM (top of the series) unless noted
In short: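 Screening used an NTP-provided ERR luciferase cell line. Compounds in DMSO were added 6 h after seeding and left 18 h at 37 C before a 30 min ONE-Glo step and luminescence reading.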

[8] = qHTS RealTime-Glo MT Cell Viability Assay in HepG2 cells - 24 hour (AID 1224867); note: nearly all actives have a fitted effect of over 50% in size
In short: (§1)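 Compound treatment began 5 h after plating HepG2 cells (600/well) with NanoLuc luciferase and prosubstrate. Plates stayed at 37 C for 40 h; luminescence was captured at six time points, 0 h through 40 h.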

[9] = qHTS RealTime-Glo MT Cell Viability Assay in HEK293 cells - 32 hour (AID 1224868); note: top concentration of the series differs between compounds; nearly all actives have a fitted effect of over 50% in size
In short: (§2)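 Quantitative high-throughput screen of the Tox21 10K library in HEK293: cells and RealTime-Glo reagents plated together, compound added at 5 h, luminescence monitored through 40 h at 37 C.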

[10] = A CellTox Green Cytotoxicity Assay to monitor cytotoxicity in HEK293 cells - 0 hour (AID 1224869); note: nearly all actives have a fitted effect of over 50% in size
In short: (§3)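 Fluorescence intensity, read at 0, 8, 16, 24, 32 and 40 h of compound treatment, reflected dye binding to DNA of dead HEK293 cells; compounds (23 nL, DMSO) were added 5 h after plating cells with reagent.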

[11] = qHTS RealTime-Glo MT Cell Viability Assay in HepG2 cells - 40 hour (AID 1224870); note: nearly all actives have a fitted effect of over 50% in size
In short: (§4)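 Real-time viability: cells seeded at 600 per well together with NanoLuc and cell-permeant prosubstrate, compounds added after 5 h incubation. Luminescence tracked at 0, 8, 16, 24, 32 and 40 h of exposure.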

[12] = A CellTox Green Cytotoxicity Assay to monitor cytotoxicity in HEK293 cells - 40 hour (AID 1224871); note: nearly all actives have a fitted effect of over 45% in size
In short: as §3

[13] = qHTS RealTime-Glo MT Cell Viability Assay in HEK293 cells - 16 hour (AID 1224872)
In short: as §2

[14] = qHTS RealTime-Glo MT Cell Viability Assay in HepG2 cells - 8 hour (AID 1224873); note: nearly all actives have a fitted effect of over 55% in size
In short: as §4

[15] = qHTS RealTime-Glo MT Cell Viability Assay in HEK293 cells - 40 hour (AID 1224874); conditions: RealTime-Glo luminescence; max response: hits give low values; note: nearly all actives have a fitted effect of over 50% in size
In short: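 Viable HEK293 cells reduce a cell-permeant prosubstrate; the product diffuses out and is consumed by NanoLuc in the medium to give light. Compounds went in after a 5 h incubation and plates were read over the treatment course.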

[16] = A CellTox Green Cytotoxicity Assay to monitor cytotoxicity in HepG2 cells - 16 hour (AID 1224876); note: nearly all actives have a fitted effect of over 45% in size
In short: (§5)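 Using 1536-well format, dye-containing HepG2 suspension was seeded, allowed 5 h at 37 C/5% CO2, dosed by pintool with compounds, positive and negative controls, and imaged for fluorescence across 40 h.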

[17] = qHTS RealTime-Glo MT Cell Viability Assay in HepG2 cells - 32 hour (AID 1224877); note: nearly all actives have a fitted effect of over 55% in size
In short: as §1

[18] = A CellTox Green Cytotoxicity Assay to monitor cytotoxicity in HepG2 cells - 24 hour (AID 1224878); note: nearly all actives have a fitted effect of over 45% in size
In short: as §5

[19] = A CellTox Green Cytotoxicity Assay to monitor cytotoxicity in HepG2 cells - 40 hour (AID 1224879); note: nearly all actives have a fitted effect of over 40% in size
In short: as §5

[20] = A CellTox Green Cytotoxicity Assay to monitor cytotoxicity in HEK293 cells - 24 hour (AID 1224875); note: nearly all actives have a fitted effect of over 45% in size
In short: as §3
% is set by controls: 0 for no effect and ±100 for the full control effect.

Sequence of Thyrotropin receptor (Homo sapiens) (P16473 whole entry, looked up): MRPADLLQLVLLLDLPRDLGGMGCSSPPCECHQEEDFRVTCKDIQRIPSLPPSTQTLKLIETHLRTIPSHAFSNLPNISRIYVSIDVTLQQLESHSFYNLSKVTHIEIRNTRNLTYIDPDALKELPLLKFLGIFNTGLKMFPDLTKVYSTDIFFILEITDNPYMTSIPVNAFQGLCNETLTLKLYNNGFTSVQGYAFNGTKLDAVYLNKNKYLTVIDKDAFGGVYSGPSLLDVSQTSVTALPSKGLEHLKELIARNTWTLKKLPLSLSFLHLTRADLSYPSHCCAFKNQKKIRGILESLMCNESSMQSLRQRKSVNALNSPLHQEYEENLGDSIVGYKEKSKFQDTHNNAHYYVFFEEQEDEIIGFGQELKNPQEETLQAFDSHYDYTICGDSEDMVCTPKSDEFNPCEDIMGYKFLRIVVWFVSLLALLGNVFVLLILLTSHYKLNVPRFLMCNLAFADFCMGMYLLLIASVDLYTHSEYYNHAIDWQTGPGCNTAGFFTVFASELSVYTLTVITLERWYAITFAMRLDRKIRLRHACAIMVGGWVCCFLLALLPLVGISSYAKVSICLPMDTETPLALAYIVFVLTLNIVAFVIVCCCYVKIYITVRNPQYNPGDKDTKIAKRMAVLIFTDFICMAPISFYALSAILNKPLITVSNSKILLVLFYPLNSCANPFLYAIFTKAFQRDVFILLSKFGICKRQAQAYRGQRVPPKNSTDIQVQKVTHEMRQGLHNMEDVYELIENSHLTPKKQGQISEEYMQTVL

OCc1ccccn1
inactive: outcome [1] | Potency [2] | outcome [3] | outcome [4] | Potency [5] | Potency [6] | activity change, positive = activation [7] 4.19% [at 42.5 µM] | outcome [8] | Potency [9] | Potency [10] | Potency [11] | Potency [12] | Potency [13] | outcome [14] | max response [15] 11.2% | Potency [16] | Potency [17] | Potency [18] | Potency [19]

CCC(=O)Nc1cccc(N)c1
inactive: outcome [1] | Potency [2] | outcome [3] | outcome [4] | Potency [5] | Potency [6] | activity change, positive = activation [7] -10.7% | outcome [8] | Potency [10] | Potency [11] | Potency [12] | Potency [13] | max response [15] 0.318% | Potency [20] | Potency [16] | Potency [17] | Potency [18] | Potency [19]

CCCCC1CCCCC(=O)O1 (stereo unspecified)
inactive: outcome [1] | Potency [2] | outcome [3] | outcome [4] | Potency [5] | Potency [6] | activity change, positive = activation [7] 0.974% | outcome [8] | Potency [9] | Potency [10] | Potency [11] | Potency [12] | Potency [13] | max response [15] 13.6% | Potency [20] | Potency [16] | Potency [17] | Potency [18] | Potency [19]

CCC(C(=O)NC(N)=O)c1ccccc1 (stereo unspecified)
inactive: outcome [1] | Potency [2] | outcome [3] | outcome [4] | Potency [5] | Potency [6] | activity change, positive = activation [7] -3.04% | outcome [8] | Potency [9] | Potency [11] | Potency [12] | outcome [14] | max response [15] 5.63% | Potency [16] | Potency [17] | Potency [18] | Potency [19]

OC[C@H]1O[C@@H]2O[C@H]3[C@H](O)[C@@H](O)[C@@H](O[C@H]4[C@H](O)[C@@H](O)[C@@H](O[C@H]5[C@H](O)[C@@H](O)[C@@H](O[C@H]6[C@H](O)[C@@H](O)[C@@H](O[C@H]7[C@H](O)[C@@H](O)[C@@H](O[C@H]8[C@H](O)[C@@H](O)[C@@H](O[C@H]9[C@H](O)[C@@H](O)[C@@H](O[C@H]1[C@H](O)[C@H]2O)O[C@@H]9CO)O[C@@H]8CO)O[C@@H]7CO)O[C@@H]6CO)O[C@@H]5CO)O[C@@H]4CO)O[C@@H]3CO
inactive: outcome [1] | Potency [2] | outcome [3] | outcome [4] | Potency [5] | Potency [6] | activity change, positive = activation [7] 0.681% [at 42.5 µM] | outcome [8] | Potency [9] | Potency [10] | Potency [12] | Potency [13] | outcome [14] | max response [15] 1.22% | Potency [16] | Potency [17] | Potency [18] | Potency [19]

Cc1c(F)cc2c(=O)c(C(=O)O)cn3c2c1CCC3C (stereo unspecified)
inactive: outcome [1] | Potency [2] | outcome [3] | outcome [4] | Potency [5] | activity change, positive = activation [7] -37.3% [at 42.5 µM] | outcome [8] | Potency [9] | Potency [10] | Potency [11] | Potency [12] | Potency [13] | outcome [14] | max response [15] -0.802% | Potency [20] | Potency [16] | Potency [17] | Potency [18] | Potency [19]

Cc1onc(-c2ccccc2)c1-c1ccc(S(N)(=O)=O)cc1
inactive: outcome [1] | Potency [2] | outcome [3] | outcome [4] | Potency [5] | activity change, positive = activation [7] -32.6% [at 42.5 µM] | outcome [8] | Potency [10] | Potency [11] | Potency [12] | outcome [14] | Potency [20] | Potency [16] | Potency [17] | Potency [18] | Potency [19]
active: Potency [6] 13.3 µM

COc1cc(CCC(C)=O)ccc1O
inactive: outcome [1] | Potency [2] | outcome [3] | outcome [4] | Potency [5] | Potency [6] | activity change, positive = activation [7] 3.47% | outcome [8] | Potency [9] | Potency [10] | Potency [12] | Potency [13] | outcome [14] | max response [15] -0.231% | Potency [20] | Potency [16] | Potency [17] | Potency [18] | Potency [19]

O=c1[nH]c2ccccc2c(=O)n1CCCl
inactive: outcome [1] | Potency [2] | outcome [3] | outcome [4] | Potency [5] | Potency [6] | activity change, positive = activation [7] -3.42% [at 42.5 µM] | outcome [8] | Potency [10] | Potency [11] | Potency [12] | Potency [13] | outcome [14] | max response [15] 3.48% | Potency [16] | Potency [17] | Potency [18] | Potency [19]

C=CC(=O)N1CCOCC1
inactive: outcome [1] | Potency [2] | outcome [3] | outcome [4] | Potency [5] | Potency [6] | activity change, positive = activation [7] 4.07% | outcome [8] | Potency [9] | Potency [10] | Potency [11] | Potency [12] | Potency [13] | outcome [14] | max response [15] -1.69% | Potency [20] | Potency [16] | Potency [17] | Potency [18] | Potency [19]

CCOC(=O)Nc1ccc2c(c1)N(C(=O)CCN1CCOCC1)c1ccccc1S2
inactive: outcome [1] | Potency [2] | outcome [3] | outcome [4] | Potency [5] | outcome [8] | Potency [9] | Potency [10] | Potency [11] | Potency [12] | Potency [13] | outcome [14] | max response [15] -6.68% | Potency [20] | Potency [16] | Potency [17] | Potency [18] | Potency [19]

CC12CCC(CC1=O)C2(C)C (stereo unspecified)
inactive: outcome [1] | Potency [2] | outcome [3] | outcome [4] | Potency [5] | Potency [6] | activity change, positive = activation [7] 2.86% | outcome [8] | Potency [9] | Potency [10] | Potency [11] | Potency [12] | Potency [13] | outcome [14] | max response [15] -2.19% | Potency [16] | Potency [17] | Potency [18] | Potency [19]

CCO[Si](C)(OCC)OCC
inactive: outcome [1] | Potency [2] | outcome [3] | outcome [4] | Potency [5] | Potency [6] | activity change, positive = activation [7] 4.4% | outcome [8] | Potency [9] | Potency [10] | Potency [11] | Potency [12] | Potency [13] | outcome [14] | max response [15] 3.57% | Potency [20] | Potency [16] | Potency [17] | Potency [18] | Potency [19]
